Inhibition data for 37 compounds are collected here from ChEMBL document CHEMBL3433997, “St. Jude Leishmania screening dataset” (2016).

What all share (assay type): functional
In test [1] the target is Solute carrier family 2, facilitated glucose transporter member 1 (Homo sapiens) (UniProt P11166). In words: ST_JUDE_LEISH: Cytotoxicity at 2uM final concentration against transgenic Leishmania Mexicana promastigotes LmGLUT1 that are glucose transport deficient and complemented with the human glucose transporter GLUT1. Activity is measured by DNA content using SYBR green in vitro.
Sequence of Solute carrier family 2, facilitated glucose transporter member 1 (Homo sapiens) (P11166 whole entry): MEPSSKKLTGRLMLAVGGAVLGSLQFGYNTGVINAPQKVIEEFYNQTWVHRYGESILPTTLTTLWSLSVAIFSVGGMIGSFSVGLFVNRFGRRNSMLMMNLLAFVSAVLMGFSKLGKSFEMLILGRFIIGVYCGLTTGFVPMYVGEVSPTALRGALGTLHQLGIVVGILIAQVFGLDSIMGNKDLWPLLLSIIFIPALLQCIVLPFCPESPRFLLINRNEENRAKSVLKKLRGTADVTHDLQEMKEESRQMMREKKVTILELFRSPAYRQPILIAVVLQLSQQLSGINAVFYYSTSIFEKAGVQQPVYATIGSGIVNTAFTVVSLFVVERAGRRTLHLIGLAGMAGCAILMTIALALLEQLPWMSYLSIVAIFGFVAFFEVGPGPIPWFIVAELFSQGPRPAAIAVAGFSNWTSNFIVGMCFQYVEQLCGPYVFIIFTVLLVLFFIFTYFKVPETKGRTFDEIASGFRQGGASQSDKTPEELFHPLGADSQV

Test [2] concerns the target Hexose transporter 1 (Plasmodium falciparum) (UniProt O97467). In words: ST_JUDE_LEISH: Cytotoxicity at 2uM final concentration against transgenic Leishmania Mexicana promastigotes LmPfHT that are glucose transport deficient and complemented with the Plasmodium falciparum hexose transporter. Activity is measured by DNA content using SYBR green in vitro.
The target in test [3] is Glucose transporter (Leishmania mexicana) (UniProt O61059). In words: ST_JUDE_LEISH: Cytotoxicity at 2uM final concentration against transgenic Leishmania Mexicana promastigotes LmGT2 that are glucose transport deficient and complemented with the L. Mexicana glucose transporter 2. Activity is measured by DNA content using SYBR green in vitro.

Each structure is given as a SMILES string.

Regarding `COc1c(C2=CCN(CCCCNC(=O)c3ccc(-c4ccc(C#N)cc4)cc3)CC2)c(C)cc2c1C(C)(C)CCC2(C)C`, the values for the inhibition in test [1], in test [2] and in test [3] were 2.63%, 2.18% and 0.96%, respectively.
With `COc1ccc2nccc([C@@H](O)CN3CCC(NC(=O)c4cccc(C(=O)c5ccccc5)c4)CC3)c2c1`, the inhibition – broadly, the drop in the measured response relative to a control, in per cent – in test [1] was -1.15%; in test [2], 0.28%; in test [3], 0.47%.
The corresponding values for `O=C(NC1CC1)C1CCN(Cc2cc3ccccc3n2Cc2ccc(Cl)cc2)CC1` are -2.52%, -1.61% and -1.79%.
For `CC(CO)(CO)NCc1cc2ccc3ccsc3c2c2ccccc12`, the values for the inhibition in test [1], in test [2] and in test [3] were 77.1%, 71.3% and 48%, respectively.
Consider `COc1ccc(O)cc1/C=N/Nc1ccnc2cc(Cl)ccc12`, for which the inhibition in test [1] stood at 7.1%; in test [2] it was 5.98%; in test [3], 9.21%.
The corresponding values for `N#Cc1ccc(C=Cc2nccc3c2[nH]c2ccccc23)cc1` are 10.9%, 9.49% and 9.13%.
The like results for `C[C@H](NC(=O)c1c(OC2CN(C(c3ccccc3)c3ccccc3)C2)c(-c2ccccc2)nc2ccccc12)C1CCCCC1` were, in that order, 2.01%, 0.08% and 0.33%.
The corresponding values for `COc1ccc2nccc(NCC3(O)CCC(NCc4ccc5c(n4)NC(=O)CS5)CC3)c2n1` (stereo unspecified) are 4.33%, 3.51% and 4.28%.
Consider `COC(=O)c1cccc(CNCc2ccc(-c3ccc(-c4nc5cccc(C)c5[nH]4)cc3)cc2)c1`, for which the figures for the inhibition in test [1], in test [2] and in test [3] were 6.68%, 1.95% and 1.08%, respectively.
Regarding `CCn1c(-c2nonc2N)nc2c(-c3cccc(Cl)c3)ncc(OCCCNCc3cnc(C)nc3N)c21`, the inhibition in test [1] is 0.16%; in test [2], -3.01%; in test [3] it was 2.98%.
As for `Cc1[nH]c(C)c(-c2ccc(CCc3ccc(N)cc3)cc2)c(=O)c1Cl`, the values for the inhibition in test [1], in test [2] and in test [3] were 4.43%, 6.39% and 1.77%, respectively.
On to `CCCCCC(C)N/C(=N/c1cccc(Cl)c1Cl)Nc1ccc(C#N)cc1O` (stereo unspecified), for which the inhibition is 5.91% in test [1], 4.59% in test [2] and 2.7% in test [3].
The corresponding values for `CC(C)(C)OC(=O)NCc1ccc(Nc2nnc(-c3ccc(OCC(=O)NCc4ccc(C(C)(C)C)cc4)c([N+](=O)[O-])c3)o2)cc1` are 2.12%, 1.65% and -0.53%.
In the case of `c1cc(CNCCN2CCNCC2)cc(-c2ccc(-c3nc4ccccc4[nH]3)cc2)c1`, the inhibition in test [1] came to 18.3%; in test [2] it was 16.8%; in test [3], 13.2%.
The like results for `CCOc1c(Br)cc(Cl)cc1CNCCCNc1nc2ccccc2[nH]1` were, in that order, 1.77%, 1.74% and 3%.
For `Clc1ccc(CNc2nc(NCCc3c[nH]cn3)nc(Nc3ccc4c(c3)OCO4)n2)cc1`, the inhibition in test [1] is 2.28%; in test [2], 2.3%; in test [3], 3.66%.
The corresponding values for `Cn1nccc1C(=O)NCCNCc1ccc(-c2cccc(-c3nc4cc(F)ccc4[nH]3)c2)cc1` are -0.28%, -4.29% and -1.92%.
The like results for `Cc1cccc2nc(-c3ccc(-c4ccc(CN5CCOCC5)cc4)cc3)[nH]c12` were, in that order, 4.34%, 3.46% and 2.61%.
The like results for `COc1cc(NC2CCCC(NCc3cn(S(=O)(=O)c4ccccc4)c4ccccc34)C2)nc2ccccc12` (stereo unspecified) were, in that order, 1.09%, 2.28% and 2.67%.
Regarding `Cc1cccc(NC(=O)NCc2ccccc2)n1`, the inhibition was 1.62% in test [1], 1.46% in test [2] and 2.38% in test [3].
The corresponding values for `CCCCOc1ccc(C(=O)C(CCC(CNC(C)(C)C)C(=O)c2ccc(OCCCC)cc2)CNC(C)(C)C)cc1` (stereo unspecified) are 43.9%, 12.2% and 31.8%.
`Cc1sc(C)c(C(F)(F)F)c1CNCCCNc1cc(=O)c2ccccc2[nH]1`: the inhibition in test [1] amounted to 4.01%; in test [2] it was 4.67%; in test [3], 4.27%.
For the compound `Cc1cccc2nc(-c3cccc(-c4cccc(CNCCc5ccncc5)c4)c3)[nH]c12`, the inhibition is -1.47% in test [1], 1.2% in test [2] and -1.48% in test [3].
With `O=C(/C=C/c1ccc(C(F)(F)F)cc1)NCCCCCN1CCN(C(=O)Nc2ccc(Cl)cc2)CC1`, the inhibition in test [1] was 2.27%; in test [2], 3.09%; in test [3], 1.84%.
Regarding `O=C(/C=C/c1ccc(Cl)c(Cl)c1)NCC1CCN(Cc2ccc(O)cc2)CC1`, the inhibition in test [1] came out at 69.6%; in test [2] it was 57.8%; in test [3], 46.2%.
The like results for `Cc1cc(NC(=O)NC(=N)N)ccc1Cl` were, in that order, 6.27%, 5.72% and 3.21%.
Turning to `O=C(NCCCN1CCOCC1)c1cccc(Nc2nccc(Nc3ccc(Oc4ccccc4)cc3)n2)c1`, the inhibition in test [1] was 2.39%; in test [2], -0.18%; in test [3], -0.86%.
The like results for `OC(CN1CCN(C2CCCCC2)CC1)Cn1c2ccccc2c2cc(Br)ccc21` (stereo unspecified) were, in that order, 1.23%, 0.82% and 0.47%.
Take `Cc1ccc2ncc(Cl)c(CCN3CCC(NCc4ccc5c(n4)NC(=O)CS5)CC3)c2n1`: the values for the inhibition in test [1], in test [2] and in test [3] were 3.75%, 4.54% and 2.85%, respectively.
The corresponding values for `COc1cccc(CC(=O)NC2CCN(c3ccnc4cc(Cl)ccc34)C2)c1` (stereo unspecified) are 0.02%, -0.46% and 1.48%.
The corresponding values for `OCC1CCN(Cc2ccc(-c3ccc(-c4nc5cc(C(F)(F)F)ccc5[nH]4)cc3)cc2)CC1` are 5.9%, 8.94% and 3.07%.
The like results for `Cc1ccc(-c2nc3cc(NC(=O)c4ccc([N+](=O)[O-])o4)ccc3o2)cc1Cl` were, in that order, 77%, 85.3% and 68.1%.
Take `C=C(C)C1CC=C(CN2CCCC(n3ccc4cc(NC(=O)c5ccco5)ccc43)CC2)CC1` (stereo unspecified): the inhibition is -1.77% in test [1], 3.75% in test [2] and -2.38% in test [3].
Take `Fc1cccc(COc2ccc(Nc3ncnc4sc(C#C[C@H]5CC[C@H](CNCC(F)(F)F)N5)cc34)cc2Cl)c1`: the inhibition in test [1] amounted to 1.63%; in test [2] it was 1.52%; in test [3], 1.3%.
As to `Cc1cccc2nc(-c3ccc(-c4cccc(NC(=O)CCc5c[nH]cn5)c4)cc3)[nH]c12`, the inhibition turned out to be 0.1% in test [1], 1.46% in test [2] and 2.35% in test [3].
For the compound `O=C(Nc1ccncc1)c1cc(C(=O)Nc2ccncc2)cc([N+](=O)[O-])c1`, the inhibition in test [1] was -0.17%; in test [2], -3.19%; in test [3] it was -0.41%.
For the compound `O=C(c1c(-c2[nH]c3ccccc3c2C(=O)C(F)(F)F)[nH]c2ccccc12)C(F)(F)F`, the inhibition in test [1] was 1.75%; in test [2] it was 0.78%; in test [3], -1.45%.
